# For part of these data: Results with a measured potency or affinity are listed apart. Activity calls are given as the source filed them.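 Rule for the calls, unless noted: active = fitted half-maximal concentration within 10 nM to 100 µM, steepness 0.5 to 2, significant signal drop, low assay interference; inactive = the rest.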
# Tests used:
# [1] = molecular target: Cell division control protein 42 homolog (Homo sapiens) (UniProt P60953); assay: activated mutant Cdc42 GTP-binding inhibitors, dose response, biochemical, multiplex bead flow cytometry, Bodipy-FL-GTP (AID 1333;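 active = fitted half-maximal concentration within the tested dose range, moderate curve steepness, a statistically real signal drop, and little compound fluorescence or tag-binding interference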)
# Sequence of Cell division control protein 42 homolog (Homo sapiens) (P60953 whole entry, looked up): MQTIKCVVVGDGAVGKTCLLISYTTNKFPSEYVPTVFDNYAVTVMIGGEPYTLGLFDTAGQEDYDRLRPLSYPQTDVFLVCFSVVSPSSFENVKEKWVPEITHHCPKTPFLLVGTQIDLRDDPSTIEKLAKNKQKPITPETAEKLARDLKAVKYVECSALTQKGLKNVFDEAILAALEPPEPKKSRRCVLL
# [2] = molecular target: Cell division control protein 42 homolog (Homo sapiens) (UniProt P60953); assay: wildtype Cdc42 GTP-binding inhibitors, dose response, biochemical, multiplex bead flow cytometry, Bodipy-FL-GTP (AID 1334;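 active = fitted half-maximal concentration within the tested range, moderate curve steepness, significant signal drop, and little compound fluorescence or bead-linkage interference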); details: bead-based flow cytometry, Bodipy-FL-GTP binding to GST-Cdc42; at 100 µM (top of the series) unless noted
# [3] = molecular target: GTPase HRas (Homo sapiens) (UniProt P01112); assay: inhibitors of GTP binding to wildtype Ras, dose response, biochemical, multiplex bead flow cytometry (AID 1335); details: bead-based flow cytometry, Bodipy-GTP binding to GST-Ras; at 100 µM (top of the series) unless noted
# Sequence of GTPase HRas (Homo sapiens) (P01112 whole entry, looked up): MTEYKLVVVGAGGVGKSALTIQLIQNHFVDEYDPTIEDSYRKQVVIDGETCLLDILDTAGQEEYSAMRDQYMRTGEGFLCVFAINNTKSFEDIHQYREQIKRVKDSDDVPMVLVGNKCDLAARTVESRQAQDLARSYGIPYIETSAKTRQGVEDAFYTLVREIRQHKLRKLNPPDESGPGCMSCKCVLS
# [4] = tested on: Ras-related protein Rab-7a (dog), GTP binding; assay: Rab7 GTP binding inhibitors, potency, dose response, biochemical, wildtype, multiplex bead flow cytometry (AID 1336; call rule not given here)
# [5] = molecular target: Ras-related C3 botulinum toxin substrate 1 (Homo sapiens) (UniProt P63000); assay: wildtype Rac1 GTP binding inhibitors, dose response, biochemical, multiplex bead flow cytometry (AID 1340;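 active = dose curve with midpoint inside tested range, moderate steepness, plateau gap beyond fit error, low compound glow and bead-link interference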); details: GST-Rac1 beads, Bodipy-FL-GTP binding; at 100 µM (top of the series) unless noted
# [6] = molecular target: GTPase HRas (Homo sapiens) (UniProt P01112); assay: activated Ras mutant GTP binding inhibitors, dose response, biochemical, multiplex bead flow cytometry (AID 1341;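 active = dose-response curve with midpoint inside the tested range, moderate steepness, significant amplitude and little compound fluorescence or bead-attachment interference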;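 note: GST-tagged constitutively activated Ras mutant immobilized on beads and multiplexed with other GTPases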)
Compound,outcome [1],"fluorescence, percent of control (lower = inhibition) [2] [%]","GTP binding, percent of control [3] [%]",outcome [4],"GTP binding signal, raw median fluorescence (lower = inhibition) (MCF (arbitrary fluorescence units)) [5]",outcome [6]
Cc1ccccc1/C=C1\SC(=S)N(/N=C/c2cc([N+](=O)[O-])ccc2O)C1=O,inactive,34.1,81.2,inactive,228,inactive
C/C=C/c1ccccc1OCc1ccc(C(=O)O)o1,inactive,180,326,inactive,420,inactive
Cc1ccc(-c2csc3nc4c5ccccc5c(NCCCN5CCOCC5)nn4c(=O)c23)cc1,inactive,32,68.7,inactive,176,inactive
Nc1nc2c(c(=O)[nH]1)C(c1cccc3ccccc13)C1=C(N2)c2ccccc2C1=O (stereo not given),inactive,31,75.5,inactive,204,inactive
CN(C)c1ccc(/C=C/c2ccc3c4ccccc4ccc3[n+]2-c2ccccc2)cc1,inactive,40,69.7,inactive,236,inactive
CC(=O)OC(C(=O)NC1CCCCC1)c1ccc(Cl)cc1 (stereo not given),inactive,34.5,82.1,inactive,240,inactive
COc1cc(/C=N/Nc2ncnc3sc4c(c23)CCC4)ccc1O,inactive,33.9,48.1,inactive,126,inactive
C(=N\Nc1nn2cnnc2c2ccccc12)/c1ccco1,inactive,31.6,64.2,inactive,142,inactive
O=C(CNC(=O)c1ccco1)OCN1C(=O)c2ccccc2C1=O,inactive,52,66.1,inactive,220,inactive
CN1/C(=C\C=C(/C#N)C(=O)Nc2ccc(Cl)cc2)C(C)(C)c2ccccc21,inactive,76.8,80,inactive,226,inactive
COc1ccccc1OCCn1cc(C(=O)O)c2cccc(C)c21,inactive,50.6,200,inactive,55.9,inactive
O=c1c(/C=N/Nc2ccccc2)c(Sc2nnnn2-c2ccccc2)nc2ccccn12,inactive,107,114,inactive,308,inactive
O=C(O)c1ccc(CSCc2ccccc2)o1,inactive,62.4,91.5,inactive,41.9,inactive
O=[N+]([O-])c1cc(Cc2ccccc2)cc(C=Nc2ccc(N3CCOCC3)cc2)c1O,inactive,45.1,65.5,inactive,0,inactive
Cn1nnnc1SCc1ccc(C(=O)Nc2nccs2)cc1,inactive,36.8,47.9,inactive,126,inactive
CCN(CC)S(=O)(=O)c1cc([N+](=O)[O-])ccc1N=Nc1c(O)[nH]c2ccccc12,inactive,82.9,87.4,inactive,351,inactive
Cc1cc(C)cc(C(=O)N(NC(=O)Nc2ccc(Cl)cc2)C(C)(C)C)c1,inactive,94.9,150,inactive,186,inactive
COc1ccc(Nc2ccccc2C(=O)O)cc1,inactive,45.2,92.5,inactive,262,inactive
COc1cccc2c1c(C(=O)O)cn2CCOc1ccccc1C,inactive,58.5,212,inactive,55.1,inactive
O=C(O)c1cccnc1SCc1ccccc1Cl,inactive,103,119,inactive,88.1,inactive
Cc1nn(-c2ccc(F)cc2)c(Cl)c1/C=C(\CCC(=O)O)c1nc2ccccc2s1,inactive,64.7,53.6,inactive,164,inactive
Cc1csc(NC(=O)c2cc(=O)[nH]c3ccc(S(=O)(=O)N4CCOCC4)cc23)n1,inactive,31.8,74.5,inactive,190,inactive
COc1cccc(OCc2c(C)cccc2C)c1C(=O)O,inactive,56.5,209,inactive,52.5,inactive
CCOC(=O)N1CCN(/C=C(\C#N)c2nc3ccccc3s2)CC1,inactive,80.8,92.3,inactive,240,inactive
CCOC(=O)c1ccc(Nc2nc(C(=O)OCC)nc3ccccc23)cc1,inactive,66.3,128,inactive,159,inactive
Cc1ccccc1CSc1ncccc1C(=O)O,inactive,74.5,87.9,inactive,48.3,inactive
c1ccc(CN2CCN(CCOCCOc3cccc4ccccc34)CC2)cc1,inactive,28.9,79,inactive,234,inactive
O=C(Nc1ccc2nc(-c3cccs3)[nH]c2c1)c1cccs1,inactive,30.4,68.4,inactive,184,inactive
CN(Cc1ccccc1)c1ccc([N+](=O)[O-])cc1C(=O)O,inactive,41,87.3,inactive,276,inactive
CCc1ccc(OCc2ccc(C(=O)O)o2)cc1,inactive,60.7,90.3,inactive,35.2,inactive

# Source: PubChem BioAssay
